The list is not random: actives were taken first. Their share in the collection is about 19%.
IL1B secr inh: inhibitors of inflammasome signaling (IL-1 beta secretion) | 4.7% of 360,000 active | activity change, % at 57.5 µM | THP-1 LPS/ATP IL-1B secretion, AlphaLISA, 16 h; stronger effect = lower value; in the data active = activity change below about -50%; inconclusive = mostly about -30% to -49%
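THP-1 cells pretreated 1 hr with compounds (up to 57.5 uM final), then stimulated with LPS (250 ng/mL final) plus ATP (1.25 mM final); secreted IL-1B measured by AlphaLISA after 16 hr, decreased signal indicating inhibition.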
TDP1 inh: inhibitors of human tyrosyl-DNA phosphodiesterase TDP1 | 0.28% of 350,000 active | Potency, µM (doses to about 130 µM), without a hit: top-dose activity change, negative = inhibition, actives largely listed as inhibitors | recombinant TDP1, AlphaScreen DNA substrate cleavage; also: potency is read from the fitted curve at half-maximal effect; nearly all actives have a fitted effect of over 40% in size
Target sequence (Q9NUW8 whole entry, looked up): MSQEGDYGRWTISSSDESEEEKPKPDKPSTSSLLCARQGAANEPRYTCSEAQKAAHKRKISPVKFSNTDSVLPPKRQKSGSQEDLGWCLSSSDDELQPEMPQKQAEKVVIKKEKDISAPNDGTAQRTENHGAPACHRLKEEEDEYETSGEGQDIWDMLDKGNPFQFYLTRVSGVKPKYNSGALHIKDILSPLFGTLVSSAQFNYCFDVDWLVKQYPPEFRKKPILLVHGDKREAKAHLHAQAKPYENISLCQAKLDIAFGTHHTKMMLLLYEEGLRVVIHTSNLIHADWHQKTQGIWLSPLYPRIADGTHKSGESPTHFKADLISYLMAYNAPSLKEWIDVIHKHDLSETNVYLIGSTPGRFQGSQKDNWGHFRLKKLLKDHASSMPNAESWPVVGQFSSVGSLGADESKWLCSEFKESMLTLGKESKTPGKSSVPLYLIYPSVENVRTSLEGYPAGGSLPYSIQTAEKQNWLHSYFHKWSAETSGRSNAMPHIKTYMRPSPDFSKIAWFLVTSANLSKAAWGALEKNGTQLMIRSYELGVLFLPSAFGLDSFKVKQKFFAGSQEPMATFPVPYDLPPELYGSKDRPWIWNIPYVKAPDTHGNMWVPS
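Recombinant E. coli-expressed Tdp1 (1 nM) preincubated with compound 15 min at RT, then 5'-biotin/3'-phosphotyrosine-FITC DNA substrate (15 nM) added for 5 min. AlphaScreen beads (10 ug/ml) added, 10 min RT; tyrosine-FITC cleavage read as signal loss.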
ELG1 repair inh: blocks ELG1-dependent DNA repair in HEK293T cells; 2.3% of 330,000 active; HEK293T ELG1-luciferase reporter, luminescence, 16 h; DNA damage induced by 5-fluorouridine; Potency, µM (highest dose often 46.1 µM), inactives show at the highest dose activity change, negative = inhibition, hits mostly inhibitors; also: potency is read from the fitted curve at half-maximal effect; nearly all actives have a fitted effect of over 55% in size
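5-Fluorouridine DNA damage + compound/DMSO, 2,000 cells/well, 16 h, 37 °C/5% CO2. ONE-Glo, 30 min RT, luminescence. Readout = decrease in reporter signal.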
Giardia killer: Giardia lamblia killing. activity change, % at 7.66 µM, hits read low. 0.15% of 340,000 active. Giardia lamblia trophozoite viability. AID 540267; in the data active = activity change below about -80%; inconclusive = between about -30% and that limit;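 also: parasites exposed to compound for two days anaerobically before the ATP read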
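Viability, read as ATP luminescence: trophozoites at 100 cells/well, compound added, 48 hrs anaerobic at 37 deg C, then 15-30 min room-temperature development before reading.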
DT40 TDP1 no CPT: qHTS for Inhibitors of human tyrosyl-DNA phosphodiesterase 1 (TDP1): qHTS in cells in absence of CPT | DT40 Tdp1-/- hTDP1 cells, no CPT, ATP luminescence, 48 h | Potency, µM (titrated, usually from 46.2 µM), without a hit: at the top dose activity change, negative = growth inhibition, usual class: inhibitors | 15% of 420,000 active; also: potency is read from the fitted curve at half-maximal effect; nearly all actives have a fitted effect of over 55% in size
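Chicken DT40 Tdp1-/- cells complemented with human TDP1, screened without camptothecin (DMSO vehicle only), 400 cells/well. Compounds pin-transferred, cells incubated at 37 °C for at least 48 hr. Growth read as ATP-dependent luminescence (CellTiter-Glo, 30 min at RT).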
TDP1 cell CPT: growth inhibition of DT40 Tdp1-/-;hTDP1 cells with camptothecin (screen for TDP1 inhibitors) | AID 686979 | Potency, µM (titrated, usually from 46.2 µM), without a hit: at the highest dose activity change, negative = growth inhibition, usual class: inhibitors | 12% of 420,000 active | chicken DT40 Tdp1-/-;hTDP1 cells + 20 nM CPT, ATP luminescence, 48 h; also: potency is read from the fitted curve at half-maximal effect; nearly all actives have a fitted effect of over 55% in size
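Cell growth measured by CellTiter-Glo luminescence after a minimum 48 h, 37 C compound exposure with 20 nM CPT in Tdp1-knockout DT40 cells stably expressing hTDP1, seeded 400/well; qHTS titration format.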
* hit, by the source's call; [ ] = another dose, or the depositor's remark. Unless noted, calls follow the shape of the dose curve; as a rule, active = well fitted curve in the direction sought with a large enough effect; inconclusive = small, poorly fitted or top-dose-only effect, or another doubt; inactive = no such curve, though single readings can be large; an effect the other way counts as inactive or inconclusive. % is scaled to controls: 0 for no effect and ±100 for the full control effect.

Results for CCOc1ccc(S(=O)(=O)N2CCCCC2)cc1NC(=O)C1COc2ccccc2O1 (centres undefined) ?
IL1B secr inh: -8.1; TDP1 inh: 1.1%; ELG1 repair inh: inconclusive; Giardia killer: -11.2; DT40 TDP1 no CPT: inconclusive; TDP1 cell CPT: inconclusive

Results for CCCCN1C(=O)C(CC(=O)NCc2cccc3ccccc23)CC(C(=O)N(CC)CC)=C1C (centres undefined) ?
IL1B secr inh: -0.4; DT40 TDP1 no CPT: inconclusive; TDP1 cell CPT: inconclusive

Results for O=C(NCCN1CCCCC1)/C(=C/c1ccco1)NC(=O)c1ccccc1 ?
IL1B secr inh: -12.9; ELG1 repair inh: inconclusive; Giardia killer: -16.2; DT40 TDP1 no CPT: -5.3%; TDP1 cell CPT: -8.4%

Results for Cn1c(=N)n(CC(O)c2ccco2)c2ccccc21 (centres undefined) ?
IL1B secr inh: 4.6; TDP1 inh: 0.0%; ELG1 repair inh: 5.7%; Giardia killer: -20.5; DT40 TDP1 no CPT: -5.7%; TDP1 cell CPT: -4.8%

How did CCN(CC)CCOC(=O)c1ccc(NC(=O)c2cc3c(s2)-c2ccccc2OC3)cc1 do in these assays?
TDP1 inh: -7.8%

What do the screens show for `COc1ccc(C(=O)Nc2ccc(C3CC3(Cl)Cl)cc2)cc1` (centres undefined)?
IL1B secr inh: -20.9; TDP1 inh: 2.7%; ELG1 repair inh: inconclusive; Giardia killer: -19.7; DT40 TDP1 no CPT: inconclusive; TDP1 cell CPT: -18.2%

What do the screens show for `CC(C)c1cccc(-c2csc(C(C)(O)c3ccccc3)n2)c1` (centres undefined)?
IL1B secr inh: -12.3; DT40 TDP1 no CPT: 23.1µM*; TDP1 cell CPT: inconclusive

How did O=C(CN1C(=O)CSc2ccc(S(=O)(=O)N3CCCCC3)cc21)NCc1ccc(F)cc1Cl do in these assays?
TDP1 inh: 7.8%; DT40 TDP1 no CPT: inconclusive; TDP1 cell CPT: 23.1µM*

What do the screens show for `CNC(=O)c1[nH]cnc1C(=O)N[C@@H](Cc1ccccc1)C(=O)OC(C)(C)C`?
IL1B secr inh: 54.1; TDP1 inh: 7.7%; ELG1 repair inh: -0.2%; Giardia killer: -5.4; DT40 TDP1 no CPT: -25.9%; TDP1 cell CPT: inconclusive

What do the screens show for `COc1ccc(S(=O)(=O)Nc2ccc3c(c2)n(C)c(=O)n3C)cc1OC`?
IL1B secr inh: inconclusive; TDP1 inh: 7.9%[0.0935 µM]; ELG1 repair inh: inconclusive; Giardia killer: 15.5; DT40 TDP1 no CPT: inconclusive; TDP1 cell CPT: 0.4%

How did O=C(C=Cc1ccc2c(c1)OCO2)c1ccccc1 do in these assays?
IL1B secr inh: -72.2*; Giardia killer: -13.2; DT40 TDP1 no CPT: 16.4µM*; TDP1 cell CPT: inconclusive

What do the screens show for `O=[N+]([O-])c1cccc(-c2nc3ccc([N+](=O)[O-])cc3[nH]2)c1`?
IL1B secr inh: -16.4; TDP1 inh: 0.0%; ELG1 repair inh: -19.1%; Giardia killer: inconclusive; DT40 TDP1 no CPT: 20.6µM*; TDP1 cell CPT: 10.3µM*

Results for COC(=O)[C@H]1Cc2c([nH]c3ccccc23)CN1C(=O)COc1ccc2c(C)cc(=O)oc2c1 ?
TDP1 inh: 6.2%; DT40 TDP1 no CPT: inconclusive; TDP1 cell CPT: -28.6%[9.04 µM]

What do the screens show for `CC(O)(c1cccc(F)c1)c1nc(-c2ccc(S(C)(=O)=O)cc2)cs1` (centres undefined)?
IL1B secr inh: 6.8; DT40 TDP1 no CPT: 13µM*; TDP1 cell CPT: 16.4µM*

How did Cc1ccc(Oc2nnc(-c3cccs3)c3ccccc23)cc1C do in these assays?
IL1B secr inh: -23.2; TDP1 inh: 4.7%; ELG1 repair inh: -5.8%; Giardia killer: -6.5; DT40 TDP1 no CPT: inconclusive; TDP1 cell CPT: 18.4µM*

What do the screens show for `Cc1cccc(CNC(=O)CCCN2C(=O)CCn3nc(-c4cccn4C)cc32)c1`?
TDP1 inh: 7.7%; DT40 TDP1 no CPT: -21.1%; TDP1 cell CPT: -29.0%

How did CCN(C(=O)c1cnc(NC(C)C)cc1C(F)(F)F)c1ccc(Cl)cc1Cl do in these assays?
IL1B secr inh: -19.2; TDP1 inh: 2.6%; ELG1 repair inh: inconclusive; Giardia killer: 7.4; DT40 TDP1 no CPT: 16.4µM*; TDP1 cell CPT: 8.2µM*

How did Cc1ccc(-n2c(-c3cccc(C)c3)nc3c(cnn3-c3ccccc3)c2=O)cc1 do in these assays?
TDP1 inh: 0.0%[2.28 µM]; DT40 TDP1 no CPT: inconclusive; TDP1 cell CPT: inconclusive

How did N/C(=N\OC(=O)c1ccccc1Cl)c1cccc([N+](=O)[O-])c1 do in these assays?
IL1B secr inh: 10.5; ELG1 repair inh: inconclusive; Giardia killer: 22.8; DT40 TDP1 no CPT: inconclusive; TDP1 cell CPT: -7.4%

How did CN(/N=C/c1cc(Cl)cc(Cl)c1O)C(=S)NC(C)(C)C do in these assays?
IL1B secr inh: 0.0; TDP1 inh: 0.0%; ELG1 repair inh: inconclusive; Giardia killer: -15.6; DT40 TDP1 no CPT: 16.4µM*; TDP1 cell CPT: inconclusive

What do the screens show for `CCCC(=O)N(Cc1cc2cc(OC)ccc2[nH]c1=O)c1ccccc1OC`?
IL1B secr inh: -13.9; DT40 TDP1 no CPT: inconclusive; TDP1 cell CPT: 14.6µM*

Results for NC(=O)C1=C(N=C2CCCCC2)CCCC1 ?
IL1B secr inh: 2.5; Giardia killer: inconclusive; DT40 TDP1 no CPT: -20.3%; TDP1 cell CPT: -11.5%

Results for O=C(Nc1ccsc1C(=O)NC1CCCCC1)c1ccccc1 ?
IL1B secr inh: 0.3; TDP1 inh: -2.1%; ELG1 repair inh: -12.4%; Giardia killer: 9.4; DT40 TDP1 no CPT: 20.6µM*; TDP1 cell CPT: inconclusive

How did O=C(Nc1ccc(Oc2cccc3ccccc23)cc1)c1ccco1 do in these assays?
IL1B secr inh: inconclusive; TDP1 inh: 5.0%; ELG1 repair inh: -7.2%; Giardia killer: 4.9; DT40 TDP1 no CPT: inconclusive; TDP1 cell CPT: inconclusive

How did Nc1ccc(-c2cc3ccccc3oc2=O)cc1 do in these assays?
IL1B secr inh: -18.0; TDP1 inh: 2.8%; ELG1 repair inh: 14.8%; Giardia killer: -1.5; DT40 TDP1 no CPT: 0.3%; TDP1 cell CPT: -7.7%

Results for Cc1ccc(S(=O)(=O)N2C[C@H]3[C@H]4C(=O)N(C)C(=O)[C@H]4CC(=O)[C@H]3[C@@H]2c2ccccc2Cl)cc1 ?
IL1B secr inh: 6.7; DT40 TDP1 no CPT: -20.2%; TDP1 cell CPT: -0.9%

How did N#CCCN(C(=O)COC(=O)c1ccc2c(=O)n3c(nc2c1)CCC3)c1ccc(F)cc1 do in these assays?
IL1B secr inh: -2.6; TDP1 inh: -5.4%; ELG1 repair inh: 2.0%; Giardia killer: -13.2; DT40 TDP1 no CPT: -25.6%; TDP1 cell CPT: -16.7%

What do the screens show for `COc1cccc(NC(=O)CCNS(=O)(=O)c2ccc3c(c2)CC(C)N3C(=O)C2CC2)c1` (centres undefined)?
IL1B secr inh: 33.0; TDP1 inh: 1.6%; ELG1 repair inh: -13.0%; Giardia killer: -2.3; DT40 TDP1 no CPT: -24.2%; TDP1 cell CPT: inconclusive
